Measurements: ChEMBL document CHEMBL3988442, “University of Dundee, Small-Polar-MMV Screening Library” (2021)
The whole screen tested about 38,000 compounds, of which about 1,200 (3.2%) showed an effect of 50% or more. The median lay at about -58%. The entries come from a sample that favours strong results as a whole.

These compounds were tested on Plasmodium falciparum (assay: Calibr Malaria Delayed Death Assay SOP). Conditions: concentration 4.99e-06 (unit not given; other assays of the set use mol/L).
Format: functional, organism-based
Parameters: scale not given: in the data most compounds retested in dose-response had high values

First: CNC(=O)[C@@]12CCC3(CCN(S(=O)(=O)C4CC4)CC3)[C@@H]1CN(C(C)=O)C2
Second: CC(C)Cn1ncc(C(=O)NS(=O)(=O)C2CCCC2)c1C1CC1
The “Percent Effect” value of the first is higher: -121.6% for the first, -142.6% for the second.

Going from `Cc1ccoc1C(=O)N1CCCC(CNS(C)(=O)=O)C1` (stereo unspecified) to `Cc1ccoc1C(=O)N1CCO[C@H]2[C@H](OCc3ccncc3)CC[C@@H]21`, the “Percent Effect” value falls from -23.43% to -118.2%.

Going from `NC(=O)Cn1cnc2nc3n(c2c1=O)CCC3` to `Cc1nc(CN2CCCn3c(nc(Cn4cncn4)cc3=O)C2)cs1.O=C(O)C(F)(F)F`, the “Percent Effect” value rises from -106.4% to -37.93%.

First: CC(C)N1CCOC(Cc2nn3c(Cc4ccccc4)nnc3s2)C1 (stereo unspecified)
Second: CN(Cc1ccccc1)CC1CC2(CO1)CN(c1nncs1)C2 (stereo unspecified)
The “Percent Effect” value of the first is lower: -78.89% for the first, -3.819% for the second.

First: CO[C@H]1CCN(Cc2c(C)noc2C)[C@@H]2CN(Cc3cccnc3)C[C@H]12.O=C(O)C(F)(F)F.O=C(O)C(F)(F)F.O=C(O)C(F)(F)F
Second: Cn1cncc1CNC1CC2(CCN(CC3CC3)CC2)c2ccccc21.O=C(O)C(F)(F)F.O=C(O)C(F)(F)F (stereo unspecified)
The “Percent Effect” value of the first is higher: -19.09% for the first, -88.17% for the second.

Compared with `CN(Cc1noc(C2CC2)n1)C1CCN(CCc2cccs2)C1` (stereo unspecified), `CN(Cc1ccccc1)CC1CC2(CO1)CN(Cc1nccs1)C2` (stereo unspecified) is higher in “Percent Effect” value: -58.32% for the first, 3.92% for the second.

Compared with `COc1cc(CNC(C)Cn2ccnc2)cc2c1OCO2.Cl` (stereo unspecified), `COc1cc(CNC(C)Cn2cccn2)cc2c1OCO2.Cl` (stereo unspecified) is higher in “Percent Effect” value: -50.32% for the first, -35.84% for the second.

Compared with `COc1cc(CNCc2ccc(C(C)O)cc2)cc2c1OCO2` (stereo unspecified), `COc1ccc(CNCc2cc(Br)c3c(c2)OCO3)cc1` is lower in “Percent Effect” value: 7.669% for the first, -51.11% for the second.

Compared with `Fc1ccc(CNCc2cc(Br)c3c(c2)OCO3)cc1`, `COc1cc(CNCC(O)c2ccccc2)cc2c1OCO2.Cl` (stereo unspecified) is higher in “Percent Effect” value: -20.04% for the first, 59.91% for the second.

Compared with `COc1cc(CNCC(O)c2ccc(C)cc2)cc2c1OCCO2.Cl` (stereo unspecified), `COc1cc(CNC(C)c2ccc(F)c(F)c2)cc2c1OCCO2.O=C(O)C(=O)O` (stereo unspecified) is lower in “Percent Effect” value: 46.91% for the first, -10.9% for the second.

First: Cc1cc(CNC(=O)NCC(O)c2cccc(F)c2)no1 (stereo unspecified)
Second: CC(O)CCN(C)C(=O)Nc1cccc(F)c1 (stereo unspecified)
The “Percent Effect” value of the first is higher: -84.11% for the first, -108.7% for the second.

Compared with `COc1c(C(N)=O)cn(C)c1-c1nc2cc(NC(C)=O)ccc2n1C`, `COc1cc(NC(=O)c2cc(Cl)ccc2F)c(C(=O)N(C)C)cc1OC` is lower in “Percent Effect” value: -29.86% for the first, -86.88% for the second.

Compared with `Cc1nc(O)cc(C2CCCN(Cc3c(Cl)cncc3Cl)C2)n1` (stereo unspecified), `Cc1cn2c(n1)C(CNCc1cccc3c1OCO3)CCC2` (stereo unspecified) is higher in “Percent Effect” value: -29.03% for the first, 81.04% for the second.

First: O=C(Cn1cnnn1)NC(c1ccccc1)c1ccc2c(c1)CCCO2 (stereo unspecified)
Second: CCC(=O)NC(c1cccnc1)c1cc(C)ccc1C (stereo unspecified)
The “Percent Effect” value of the first is higher: -75.22% for the first, -105.8% for the second.

First: COc1ccccc1C(=O)N1CCCC1c1ncc2c(n1)CCNC2.Cl (stereo unspecified)
Second: Cn1ncc(C(=O)O)c1C(=O)Nc1nc2ccccc2s1
The “Percent Effect” value of the first is lower: -133.7% for the first, -36.51% for the second.

Compared with `O=C(O)CCC(=O)N1CCC(c2noc3cc(F)ccc23)CC1`, `O=C(NC1CC2(CCN(CCO)CC2)c2ccccc21)c1ccno1.O=C(O)C(F)(F)F` (stereo unspecified) is higher in “Percent Effect” value: -92.3% for the first, -16.34% for the second.

First: O=C(CC1CCCC1)N1C[C@@H]2CCN(c3cccnc3)C[C@@H]2C1.O=C(O)C(F)(F)F
Second: CN(C)CCNC(=O)c1nc2c(s1)CCCN2C(=O)C1CC1.O=C(O)C(F)(F)F
The “Percent Effect” value of the first is lower: -61.89% for the first, 21.8% for the second.

Compared with `Cc1ccc2c(c1)C(NC(=O)N(C)C)CC21CCN(C)CC1.O=C(O)C(F)(F)F` (stereo unspecified), `CCN1CCC2(CC1)CC(NC(=O)N(C)C)c1cc(C)ccc12.O=C(O)C(F)(F)F` (stereo unspecified) is higher in “Percent Effect” value: -16.75% for the first, -8.453% for the second.

Going from `O=C(NC1CC2(CCN(CCO)CC2)c2ccccc21)c1ccncc1.O=C(O)C(F)(F)F.O=C(O)C(F)(F)F` (stereo unspecified) to `Cc1cccc(CNC2CC3(CCN(CCO)CC3)c3ccccc32)n1.O=C(O)C(F)(F)F.O=C(O)C(F)(F)F` (stereo unspecified), the “Percent Effect” value rises from -81.16% to 77.51%.

Going from `COCC(=O)NC1CC2(CCN(CCO)CC2)c2ccccc21.O=C(O)C(F)(F)F` (stereo unspecified) to `Cc1ccc(CNC2CC3(CCN(CCO)CC3)c3ccccc32)s1.O=C(O)C(F)(F)F.O=C(O)C(F)(F)F` (stereo unspecified), the “Percent Effect” value rises from -47.31% to 84.71%.

Going from `Cc1ccc2c(c1)C(N(C)C)CC21CCN(CCO)CC1.O=C(O)C(F)(F)F.O=C(O)C(F)(F)F` (stereo unspecified) to `CCOC1CC2(CCN(CCO)CC2)c2ccc(C)cc21` (stereo unspecified), the “Percent Effect” value falls from 74.01% to 16.18%.

First: Cc1ccc(CNC(=O)CN2CCN(CCO)CC2)s1
Second: Cc1ccc(CNCC2CCCN2c2cccnn2)s1 (stereo unspecified)
The “Percent Effect” value of the first is lower: -40.21% for the first, 44% for the second.

First: O=C(Cc1ccn[nH]1)N1CCc2cc(Br)sc2C1
Second: Cc1noc(C)c1C(C)NC(=O)N1CCN(c2cccs2)CC1 (stereo unspecified)
The “Percent Effect” value of the first is higher: -31.09% for the first, -38.18% for the second.

Going from `CC1(C)COCCN1C(=O)c1ccc(Cn2cncn2)cc1` to `Fc1ccc(OCCCN2CCCC(Cn3cncn3)C2)cc1` (stereo unspecified), the “Percent Effect” value rises from -28.18% to -24.19%.

Going from `Cc1cc(CN(C)C(=O)c2ccc(OCC(F)(F)F)nc2)no1` to `CN(Cc1cccc(C#N)c1)Cn1nc(C(C)(C)C)ccc1=O`, the “Percent Effect” value rises from -117.9% to -75.82%.

Going from `CC(C)c1nn(C)c(Cl)c1CNCC(=O)N1CCN(C)CC1.Cl` to `CC(NC(=O)N1CCN(c2cccs2)CC1)c1ccncc1` (stereo unspecified), the “Percent Effect” value rises from -109.8% to -36.24%.

Compared with `C[C@@H]1CN(Cc2cn(C)nc2-c2ccccc2F)C[C@H](C)O1`, `CN(Cc1ccccc1)CC1CC2(CO1)CN(Cc1cnn(C)c1)C2` (stereo unspecified) is higher in “Percent Effect” value: -119.2% for the first, 50.64% for the second.

First: CC(NC(=O)N1CCN(c2cccs2)CC1)c1ccc(C#N)cc1 (stereo unspecified)
Second: Cn1cc(N2CCCC(NCc3cccc4c3OCCCO4)C2)cn1 (stereo unspecified)
The “Percent Effect” value of the first is higher: 61% for the first, -37.41% for the second.

First: Cc1nn(CC(=O)N2CCC3(CN(C)C(=O)O3)C2)c(=O)c2ccccc12 (stereo unspecified)
Second: c1cc(CNCc2ccnc(N3CCCC3)c2)c2c(c1)OCO2
The “Percent Effect” value of the first is higher: -0.9093% for the first, -28.94% for the second.

First: Cc1nc(C)c(CNCC2CCCn3ccnc32)s1 (stereo unspecified)
Second: Clc1snnc1CN1CCCCC1Cn1cccn1 (stereo unspecified)
The “Percent Effect” value of the first is higher: -88.04% for the first, -105.5% for the second.

With `Cc1nnc2ccc(OCCNS(=O)(=O)c3cccs3)nn12` the “Percent Effect” value was -74.14%.
